Reference: PubChem BioAssay (Tox21)
Inconclusive results are not listed. Where a call stands in place of a potency, no number is given. Values without a mark were called inactive. Calls of active or inactive are those of the source. Calls come from the whole dose curve.

Assay: p53 small molecule agonists, cell-based qHTS assay with rat liver microsomes (AID 1963578)
Settings: HCT-116 p53RE-bla, beta-lactamase ratio, 16 h; series mostly up to 66 µM; activation: at the top concentration
Excerpt: U.S. Tox21 Program National Center for Advancing Translational Sciences [NCATS] Division of Preclinical Innovation [DPI] U.S. Environmental Protection Agency [EPA] National Institutes of Environmental Health Sciences [NIEHS] National Toxicology Program [NTP] U.S. Food and Drug Administration [FDA] Tox21 Assay Overview: p53, a tumor suppressor protein, is activated following cellular insult, including DNA damage and other cellular stresses. The activation of p53 regulates cell fate by inducing DNA repair, cell cycle arrest, apoptosis, or cellular senescence. The activation of p53, therefore, is a good indicator of DNA damage and other cellular stresses. […] The activation of the reporter gene under culture conditions can be detected by fluorescence intensity. This cell line was used to screen the Tox21 10K compound library in the condition of presence of rat liver microsomes and to identify agonists that activate the p53 signaling pathway after in vitro metabolic activation (Ooka et al., Archive of Toxicology 96:1975-1987, 2022).
Tox21 Assay Protocol Summary: The p53RE-bla cells were dispensed at 4,000cells/3ul/well in 1536-well black-clear bottom plates. After the assay plates were incubated at 37 C, 5% CO2 incubator for 5 hours, 23 nL of compounds dissolved in DMSO, positive controls or DMSO only was transferred to the assay plate. Following compound addition, 3 uL of rat liver microsomes (Molecular Toxicology, Boone, NC) at final concentration of 0.5 mg/mL and 1uL of Beta-Nicotinamide adenine dinucleotide 2-phosphate (NADPH) at final concentration of 0.5 mg/mL were transferred to the assay plate. The plates were incubated at 37 C for 16 hours. 1 uL of LiveBLAzer detection mixture was added to each well and the plates were incubated at room temperature in the dark for 2 h.

Structure (SMILES) | Potency | activation
CCCCC1C(=O)N(c2ccccc2)N(c2ccccc2)C1=O | inactive | –
O=C(O)CCCCC(=O)O | inactive | –
OC[C@@H](O)[C@H](O)[C@H](O)[C@@H](O)CO | inactive | –
CCCCOC(=O)COc1ccc(Cl)cc1Cl | inactive | –
CCc1ccc(O)cc1 | inactive | –
NS(=O)(=O)c1cc2c(cc1Cl)NC=NS2(=O)=O | inactive | –
COC(=O)CC(=O)OC | inactive | –
C[C@@H](O)[C@H]1C(=O)N2C(C(=O)O)=C(S[C@@H]3CN[C@H](C(=O)N(C)C)C3)[C@H](C)[C@H]12 | inactive | –
CCC(C)(O)CCCC(C)C (stereo not given) | inactive | –
CCOC(=O)C1OC1c1ccccc1 (stereo not given) | inactive | –
Nc1ccc(S(=O)(=O)c2ccc(N)cc2)cc1 | inactive | –
C=CC(=O)OCCCC | inactive | –
O=C(c1cc(O)c(O)c(O)c1)c1ccc(O)c(O)c1O | inactive | –
OCCCc1ccccc1 | inactive | –
O=Cc1ccc(CO)o1 | inactive | –
CCCCCCCCCCCCc1ccccc1O | inactive | –
O=C(O)c1cn(-c2ccc(F)cc2)c2cc(N3CCNCC3)c(F)cc2c1=O | inactive | –
Cc1cc(CC(=O)O)n(C)c1C(=O)c1ccc(Cl)cc1 | inactive | –
O=C1C(N(CO)C(=O)NCO)N(CO)C(=O)N1CO (stereo not given) | inactive | –
COc1ccc(Cl)cc1C(=O)NCCc1ccc(S(=O)(=O)NC(=O)NC2CCCCC2)cc1 | inactive | –

Structure (SMILES) | Potency | activation
COC(=O)c1cccc(C(=O)OC)c1 | inactive | –
O=C1CCCCCCCCCCC1 | inactive | –
C=C[C@@]1(C)CC(=O)[C@]2(O)[C@@]3(C)[C@@H](O)CCC(C)(C)[C@@H]3[C@H](O)[C@H](OC(C)=O)[C@@]2(C)O1 | inactive | –
COCCOCCOC | inactive | –
C=CC[N+](C)(C)CC=C | inactive | –
CC1=C(/C=C/C(C)=C/C=C/C(C)=C/C(=O)Nc2ccc(O)cc2)C(C)(C)CCC1 | inactive | –
CCCCOCCOCCO | inactive | –
CCCCCCCCCCCCCCCO | inactive | –
Nc1cc([N+](=O)[O-])ccc1C(=O)O | inactive | –
COc1ccccc1O | inactive | –
CCC(O)OC(O)CC (stereo not given) | – | 1.85%
O=c1[nH]c(=O)n([C@H]2C[C@H](O)[C@@H](CO)O2)cc1Br | inactive | –
O=c1[nH]cc(F)c(=O)[nH]1 | inactive | –
CC(C)=CCC/C(C)=C/CO | inactive | –
CC(C)CC(=O)CC(C)C | inactive | –
COc1ccc2[nH]cc(CCNC(C)=O)c2c1 | inactive | –
NS(=O)(=O)O | inactive | –
CC(=O)Nc1ccc(C(=O)O)cc1 | inactive | –
COC(=O)CCCCC(=O)OC | inactive | –
C[C@]12C=CC(=O)C=C1CC[C@H]1[C@@H]3C[C@@H](O)[C@](O)(C(=O)CO)[C@@]3(C)C[C@H](O)[C@@]12F | inactive | –
